# Screening results deposited in PubChem BioAssay by several laboratories.
# PKA-R1A activ = activates the PKA-R1A holoenzyme complex; activation, % at 11.4 µM; actives 0.083% (n = 340,000); AID 504707; PKA-R1A dissociation, Cy5-IP20 fluorescence polarization; scaled: DMSO 0%, 113 µM cGMP 100%;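 active means percent activation above the mean of all tested compounds plus 3 SD, cut at about 19% in these data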;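 further: higher means more PKAc released from R1A so a rise in polarization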
# PKA-R2B activ = PKA-R2B complex activation; PKA-R2B holoenzyme dissociation, Cy5-IP20 fluorescence polarization; R2B truncated from residue 108, S112A mutant; 0% DMSO only, 100% 113 µM cGMP; AID 504700; actives 0.079% (n = 340,000); P22694+P31323; activation, % at 11.4 µM;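 active means activation above a cutoff set at the mean over all compounds plus 3 SD, cut at about 18% in these data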;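 further: higher means more holoenzyme dissociation and a rise in polarization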
# Target sequence (P31323 whole entry, looked up, other chains not shown, the tested form may be a part): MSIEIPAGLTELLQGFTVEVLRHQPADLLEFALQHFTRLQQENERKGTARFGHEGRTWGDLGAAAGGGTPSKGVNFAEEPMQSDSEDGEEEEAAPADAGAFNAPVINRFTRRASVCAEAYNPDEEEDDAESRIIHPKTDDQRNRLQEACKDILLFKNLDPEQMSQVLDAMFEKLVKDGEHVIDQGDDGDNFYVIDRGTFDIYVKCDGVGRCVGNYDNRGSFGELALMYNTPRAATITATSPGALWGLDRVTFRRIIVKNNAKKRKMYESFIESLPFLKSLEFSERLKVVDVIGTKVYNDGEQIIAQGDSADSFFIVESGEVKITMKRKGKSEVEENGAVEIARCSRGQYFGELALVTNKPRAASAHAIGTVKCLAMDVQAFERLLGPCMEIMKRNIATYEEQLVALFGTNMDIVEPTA
# TMEM16A inh = mouse TMEM16A channel inhibition, primary screen | normalized B-score (activity score, 25-100; higher = stronger inhibition) at 10 µM | Q8BHY3 | HEK293 TMEM16A/YFP iodide influx fluorescence, ionomycin | actives 1.2% (n = 310,000) | AID 588511;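 active means ratio plate-corrected score three or more library SD toward inhibition, starting fluorescence score within five deviations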;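 further: score derived from kinetic fluorescence span divided by baseline fluorescence per well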
# CHT PAM = human CHT allosteric activation; AID 488977; CHT-expressing cells, membrane potential dye, choline EC20; hits give high values; LV-AA mutant CHT in HEK293 cells; B-score at 10 µM; Q9GZV3; actives 0.49% (n = 310,000);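 active means initial fluorescence not abnormally high and integrated response B-score, plate-corrected, over 3 SD above library mean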
# CHT block = inhibitors of human choline transporter CHT; actives 0.86% (n = 310,000); CHT-expressing cells, membrane potential dye, choline response; hits give low values; Q9GZV3; B-score at 10 µM;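 active means B-score over 3 SD under the library average, and starting fluorescence ratio not unusually high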;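 further: choline stimulus applied at its EC90 after an EC20 pre-addition; B-score computed on integrated fluorescence ratio after choline addition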
# TMEM16A act = mouse TMEM16A channel activation, primary screen | HEK293 TMEM16A/YFP-H148Q/I152L, iodide quench fluorescence; hits give low values | B-score at 10 µM | AID 623877 | Q8BHY3 | actives 0.3% (n = 340,000);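 active means fluorescence-ratio B-score plate-corrected deviation score at least 3 library SD below zero, with starting fluorescence score within 5 deviations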;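 further: channel opened by trigger with iodide after compound preincubation; score built on the fluorescence ratio of max minus min over baseline; more negative score means more quench and so TMEM16A activation or potentiation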
# CHT act confirm = human CHT activation, confirmatory screen. AID 504833. activation, % at 10 µM. CHT-expressing cells, membrane potential dye fluorescence (FDSS); % of choline EC20–EC90 response window; HEK293 expressing CHT LV-AA mutant; choline added at its EC20. shares compounds with CHT PAM. actives 91% (n = 2,500);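 active means primary screen active, with duplicate mean activation above negative control mean plus 3 SD, cut at about 11% in these data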
# HEK293 MP dye = counter-screen for CHT activators: effect in parental HEK293 cells. actives 62% (n = 2,500). membrane potential dye fluorescence (FDSS); measured after EC20 choline addition. ratio readout change at 10 µM, hits read low. shares compounds with CHT PAM. AID 623908;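 active means duplicate-averaged ratio beyond 3 SD from buffer wells, up or down, though filed actives are nearly all decreases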
# Numbers stand for hits; - = inactive; . = no result shown. Only some compounds are listed: those with a hit (about 2.5% of all), similar ones and a draw of the others.
SMILES,PKA-R1A activ,PKA-R2B activ,TMEM16A inh,CHT PAM,CHT block,TMEM16A act,CHT act confirm,HEK293 MP dye
CN(C)Cc1ccc(-c2nc3cccc4c3n2CCNC4=O)cc1,-,-,-,-,-,-,50.7,-38.3
COc1ccc(N/C(N)=N/c2nc(C)cc(C)n2)cc1,-,-,.,.,.,.,.,.
Cc1c(C(=O)NCc2cccnc2)sc2nc(-c3ccccc3)cn12,-,-,-,-,-,-,.,.
Cc1cc(N2CCCC2)nc2ccc(NC(=S)NC(C)C)cc12,-,-,-,-,-,-,21,-51
CCCn1c(NCc2ccc3c(c2)OCO3)nc2ccccc21,-,-,-,-,-,-,20,-24
CC12CCC(=O)N1C(C(=O)NCc1ccccc1Cl)CS2 (configuration not stated),-,-,-,-,-,-,.,.
O=C(O)Cn1cnc2sc3c(c2c1=O)CCCC3,-,-,-,-,-,-,.,.
CN1CCN(CC(=O)Nc2sc3c(c2C(=O)Nc2ccccc2)CCCC3)CC1,-,-,-,-,-,-,45,-31
N#Cc1c(NC(=O)CCn2cnc3ccccc3c2=O)oc(-c2ccccc2)c1-c1ccccc1,-,-,-,-,-,-,-,-
CN1CCN(c2nc(N3CCN(CCO)CC3)nc3ccccc23)CC1,-,-,-,11,-,-,37,-102
COc1ccc(C[C@H]2CN3C(=NC[C@@H]3C)N2CCNC(=O)CCC2CCCCC2)cc1,-,-,-,-,-,-,-,-
O=C(c1cccc(F)c1)N1CCC(c2nc3ccccc3s2)CC1,-,-,-,-,-,-,.,.
COc1ccc(-c2cn3cccnc3n2)cc1NS(=O)(=O)c1ccccc1,-,-,-,-,-,-,.,.
N#Cc1cc([N+](=O)[O-])ccc1NC(=O)COC(=O)C1CC2CCCC(C1)C2=O (configuration not stated),-,-,-,-,-,-,.,.
Nc1c2c(nc3ccn(Cc4ccccc4)c(=O)c13)CCC2,-,-,-,7,-,-,54,-50
CCc1nccn1Cc1cc(C=O)ccc1OC,-,-,-,-,-,-,61,-44
Cc1ccc(NC(=O)CSCC(=O)NNC(=O)c2ccoc2C)cc1,-,-,-,-,-,-,.,.
C/C(=N\NC(=O)c1cccc(S(=O)(=O)N2CCCC2)c1)c1ccc(OCC(=O)N(C)C)cc1,-,-,-,-,-,-,.,.
Cc1ccc(-n2nnnc2SCC(N)=O)c(C)c1,-,-,-,-,-,-,.,.
O=C(COc1ccc([N+](=O)[O-])cc1)N(Cc1ccccc1)Cc1ccccc1,-,-,-,-,-,-,24,-
CCCSc1ccc2nc(-c3ccccc3)cn2c1,-,-,-,-,-,-,.,.
COc1ccc(OC)c(NC(=O)Nc2ccc3[nH]ccc3c2)c1,.,.,-,-,-,-,.,.
C=CC[n+]1c(-c2ccc(Cl)cc2Cl)csc1Nc1ccc(NC(C)=O)cc1,-,-,-,13.8,-,-,-,-
O=c1c2ccccc2nc(SCCN2CCCCC2)n1CCc1ccccc1,-,-,-,7.85,-,-,-,-26.7
CCN1CCN(Cc2cc(=O)oc3cc(C)cc(C)c23)CC1,-,-,-,7.1,-,-,40,-42
SMILES,PKA-R1A activ,PKA-R2B activ,TMEM16A inh,CHT PAM,CHT block,TMEM16A act,CHT act confirm,HEK293 MP dye
COc1ccc(Cl)cc1C(=O)N1CCC2(CC1)CC(=O)c1ccccc1O2,-,-,-,9.6,-,-,-,-
O=C1CC2(CCN(C(=O)c3c(F)cccc3Cl)CC2)Oc2ccccc21,-,-,-,8.7,-,-,-,-
O=C(Nc1ccccc1)Nc1ccncc1,-,-,-,-,-,-,.,.
Cc1c2c(n3c(nc4ccccc43)c1C#N)N(CCN1CCOCC1)CC2,-,-,-,7.86,-,-,53.7,-46.1
COc1ccc2sc(N(CCN(C)C)C(=O)/C=C/c3cccs3)nc2c1,-,-,-,-,-,-,.,.
COc1ccc(CC(=O)Nc2cccc(S(=O)(=O)N3CCOCC3)c2)cc1OC,-,-,.,.,.,-,.,.
O=[N+]([O-])c1ccc(Cl)c(C[n+]2cccc3ccccc32)c1,-,-,-,-,-,-,54.1,-46
CN(C)c1ccnc(Nc2ccccc2)c1C#N,.,.,-,6.3,-,-,52,-35
O=C(COC(=O)CNC(=O)c1ccccc1)NCCNC(=O)COC(=O)CNC(=O)c1ccccc1,-,-,.,.,.,-,.,.
CN(C)CCC1CCN(c2cc(C#N)c(C#N)cc2[N+](=O)[O-])CC1,-,-,-,7.16,-,-,57.7,-63.9
COc1cc(-c2nc3ccccn3c2NCC2CCCO2)ccc1O (configuration not stated),-,-,-,-,-,-,44,-47
O=C(Nc1nccs1)C1CCN(S(=O)(=O)c2ccccc2)CC1,-,-,-,-,-,-,.,.
O=C(CN1CCC(C(=O)c2ccc(F)cc2)CC1)Nc1ccccc1,-,-,-,-,-,-,.,.
Cc1cc(C(=O)CSc2n[nH]c(N)n2)c(C)n1-c1ccccc1,-,-,-,-,-,-,.,.
Cc1ccc(NC(=O)C(c2ccccc2)C2CCCC2)cc1 (configuration not stated),-,-,.,.,.,-,.,.
OCCNc1c2ccccc2nc2ccccc12,-,-,-,6.32,-,-,40.3,-47.2
CN1/C(=C\C=[N+](C)c2ccccc2)C(C)(C)c2ccccc21,-,-,-,8.08,-,-,74.6,-23.5
O=C(c1ccc(COc2ccc(Cl)cc2)o1)N1N=C(C(F)F)CC1(O)C(F)F (configuration not stated),-,-,-,-,-,-,.,.
COCCOC1CCN(C(=O)C2CCC(=O)N(CCc3ccccc3)C2)CC1 (configuration not stated),-,-,-,-,-,-,.,.
Cc1ccc2c(CSc3nc4ccccc4c(=O)n3CCCO)cc(=O)oc2c1C,-,-,-,6.9,-,-,15,-
O=[N+]([O-])c1cccc(-c2cc3cccc[n+]3cc2-c2cccc([N+](=O)[O-])c2)c1,-,-,-,14,-,-,77,-75
